Results: PubChem BioAssay (NCATS)
“And” between values parts separate entries of the source, which are not always exact repeats. Equal values may be shown once. Records with an inconclusive call do not appear. The source made the active and inactive calls. Calls come from the whole dose curve; as a rule, active = well fitted inhibition curve with a large enough effect; inconclusive = small, poorly fitted or top-dose-only effect; inactive = no such curve, though single readings can be large or run the other way.

experiment: Primary qHTS for inhibitors of nuclear receptor binding SET domain protein 2 (NSD2) in an RCH-ACV wild type WT cells (2C) (AID 1645877); details: RCH-ACV (leukaemia line) NSD2 WT (2C) viability, CellTiter-Glo, 72 h; series mostly up to 44.9 µM; note: nearly all actives have a fitted effect of over 70% in size
Description: Assay Provider: Jonathan D. Licht, MD
University of Florida College of Medicine, Gainesville, FL
Mutations in epigenetic regulators are common in relapsed pediatric acute lymphoblastic leukemia (ALL). Here, we uncovered the mechanism underlying the relapse of ALL driven by an activating mutation of the NSD2 histone methyltransferase (p.E1099K). […] Correction of this mutation restored glucocorticoid sensitivity. The transcriptional response to glucocorticoids was blocked in NSD2 mutant cells due to depressed glucocorticoid receptor (GR) levels and the failure of glucocorticoids to autoactivate GR expression. […] Pre-treatment of NSD2 p.E1099K cell lines and PDX samples with PRC2 inhibitors reversed glucocorticoid resistance in vitro and in vivo.
High-throughput drug screening of isogenic RCH-ACV cell lines was performed at the National Center for Advancing Translational Science (NCATS), National Institutes of Health as previously described (1). Briefly, isogenic RCH-ACV NSD2 p.E1099K mutant (9B) and WT cells (2C) were plated at 500 cells/well in a 1536-well plate with a 72-hour incubation with compounds prior to addition of CellTiter-Glo to assess cell viability. NCATS libraries screened include: NPC, MIPE 5.0, Kinase and NPACT. To determine compound activity in the qHTS assay, the concentration-response data for each sample was plotted and modeled by a four-parameter logistic fit yielding IC50 and efficacy (maximal response) values. The area under the curve (AUC) of the dose-response curve ensures both efficacy (magnitude of cell killing) and potency (concentration that elicits cell killing) are accounted for in the analysis of activity.
1. Tobie D Lee, Olivia W Lee, Kyle R Brimacombe, Lu Chen, Rajarshi Guha, Sabrina Lusvarghi, Bethilehem G Tebase, Carleen Klumpp-Thomas, Robert W Robey, Suresh V Ambudkar, Min Shen, Michael M Gottesman, Matthew D Hall. A High-Throughput Screen of a Library of Therapeutics Identifies Cytotoxic Substrates of P-glycoprotein. Mol Pharmacol. 2019, Nov;96(5):629-640.
Potency is the fitted concentration of half-maximal effect.

Compound	Potency
CN1C(=O)C(Cc2c[nH]c3ccccc23)NC1=S (stereo not given)	inactive
CN(C)N=Nc1nc[nH]c1C(N)=O	3.72 µM (active)
CCCCC(F)(F)[C@@]1(O)CC[C@H]2[C@H](CC(=O)[C@@H]2CCCCCCC(=O)O)O1	inactive
C[C@@H](N)c1ccc(C(=O)Nc2ccnc3[nH]ccc23)cc1	4.17 µM (active)
COC(=O)[C@H](c1ccccc1Cl)N1CCc2sccc2C1	inactive
CN1CCN(c2ncc(-c3cc(Cl)cc(Cl)c3Cl)c(N)n2)CC1	18.6 µM (active)
Clc1ccc(C2(c3ccc(-c4cn[nH]c4)cc3)CCNCC2)cc1	1.83 µM (active) and 2.35 µM (active)
Nc1nc(Cl)nc2c1ncn2[C@@H]1O[C@H](CO)[C@@H](O)[C@H]1F	0.0206 µM (active)
Cc1ccccc1C(=O)c1ccc(Nc2ccc(Br)cc2N)cc1Cl	10.5 µM (active) and 9.2 µM (active)
CC(C)Oc1cc(Nc2nc(N[C@@H](C)c3ccc(F)cn3)ncc2Cl)[nH]n1	9.34 µM (active) and 6.51 µM (active)
COc1cc2ncn(-c3cc(OCc4ccccc4S(C)(=O)=O)c(C#N)s3)c2cc1OC	inactive
CCn1c(-c2nonc2N)nc2cncc(CNC3CCNCC3)c21	11.5 µM (active)
NS(=O)(=O)c1ccc(Nc2nc(OCC3CCCCC3)c3[nH]cnc3n2)cc1	13.2 µM (active)
COc1nc(C)cnc1NS(=O)(=O)c1cccnc1-c1ccc(-c2nnco2)cc1	inactive
Cc1nc(NC(=O)N2CCC[C@@H]2C(N)=O)sc1-c1csc(C(C)(C)C)n1	7.31 µM (active)
CN(C)c1ccccc1CN1CCCN(Cc2ccccc2N(C)C)C1c1ccncc1	10.5 µM (active)
CN1CC(=O)NC1=NC(=O)Nc1cccc(Cl)c1	inactive
CNC(=O)[C@H](Cc1ccccc1)NC(=O)[C@H](CC(C)C)[C@H](CSc1cccs1)C(=O)NO	inactive
C[C@@]1(c2cc(-c3cncnc3)c(F)cc2F)CCSC(N)=N1	inactive
C[C@@]1(C(=O)Nc2ccc(F)nc2)CCCN1c1nc(Nc2cc(C3CC3)[nH]n2)c2cccn2n1	2.63 µM (active)

Compound	Potency
Cc1ccc(C(=O)N(CCCN)[C@@H](c2oc3cc(Cl)ccc3c(=O)c2Cc2ccccc2)C(C)C)cc1	0.0263 µM (active)
CCOC(=O)[C@@H](N)CCC(=O)N[C@@H](CSCc1ccccc1)C(=O)N[C@@H](C(=O)OCC)c1ccccc1	16.6 µM (active)
COc1cc2c(cc1Cc1cccc(Cl)c1F)c(=O)c(C(=O)O)cn2[C@H](CO)C(C)C	5.25 µM (active)
Nc1ncnc2c1ncn2[C@@H]1O[C@H](CO)[C@@H](O)[C@@H]1O	16.6 µM (active)
O=C(Nc1cccc(Cl)c1)Nc1ncc(CCNc2ncnc3ccsc23)s1	0.0295 µM (active)
CN(C(Cc1ccc(OS(=O)(=O)c2cccc3cnccc23)cc1)C(=O)N1CCN(c2ccccc2)CC1)S(=O)(=O)c1cccc2cnccc12 (stereo not given)	6.51 µM (active)
NS(=O)(=O)c1cc(Cl)c(Cl)c(S(N)(=O)=O)c1	inactive
O=[N+]([O-])c1ccc(Nc2ccccc2-c2ccccc2)c2nonc12	20.9 µM (active)
COc1ccc(-c2cc3nccn3c(Nc3ncccc3C(N)=O)n2)cc1OC	0.728 µM (active)
CCCCC[C@H](O)C=C[C@H]1[C@H](O)CC(=O)[C@H]1CC=CCCCC(=O)O	23.7 µM (active)
CC[C@H](C=C[C@@H](C)[C@H]1CC[C@H]2[C@@H]3CC=C4C[C@@H](O)CC[C@]4(C)[C@@H]3CC[C@]12C)C(C)C	inactive
N#Cc1ccc(Oc2ccc3c(c2)COB3O)cc1	6.61 µM (active)
NC(=O)c1noc([C@H](CCCC2CCCCC2)CC(=O)NO)n1	1.66 µM (active)
NC1(C(=O)N[C@@H](CCO)c2ccc(Cl)cc2)CCN(c2ncnc3[nH]ccc23)CC1	2.35 µM (active)
O=C(Nc1cccc2c(=O)cc(-c3nn[nH]n3)oc12)c1ccc(OCCCCc2ccccc2)cc1	inactive
Cc1cc2c(cc1C1(c3ccc(C(=O)O)cn3)CC1)C(C)(C)CCC2(C)C	inactive
CCCCOCCOc1nc(-c2ccc(C(=O)O)c(F)c2)sc1C	inactive
CN1CCN(c2cccc(Nc3nc4c(-c5ccc(S(C)(=O)=O)cc5)cccn4n3)c2)CC1	1.63 µM (active) and 8.33 µM (active)
O=C1NC(=O)C(c2cnc3ccccn23)=C1c1cn2c3c(cccc13)CN(C(=O)N1CCOCC1)CC2	0.0148 µM (active)
COc1cc2c(cc1OC)CC(=O)N(CCCN(C)C[C@H]1Cc3cc(OC)c(OC)cc31)CC2	inactive
